Compounds with a hit are over-represented: about 7.4% of the library has one in this group of screens.
Rab9 prom act: activates the Rab9 promoter; Huh7 Rab9 promoter-luciferase reporter, luminescence, 24 h; Potency, µM (highest dose often 9.22 µM), without a hit: at the highest dose activation, negative = inhibition, most hits filed as activators; AID 485297; 2.8% of 320,000 active; note: % of control where 0% means no effect; nearly all actives have a fitted effect of over 60% in size
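Steps: seed 1500 Huh7 Rab9-luc cells per well, rest 2 h at 37 °C; add compound in DMSO; incubate 24 h; add luciferase reagent, 10 min ambient; read luminescence.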
FLuc counter: counter-screen for miR-21 project: firefly luciferase inhibitors or activators. P08659. purified FLuc, Km substrates, luminescence inhibition. Potency, µM (titrated, usually from 57.5 µM), inactives show top-dose activity change, negative = inhibition, usual class: inhibitors. 6.9% of 360,000 active;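 note: plate controls were vehicle for no effect and reference inhibitor for full effect; nearly all actives have a fitted effect of over 55% in size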
Target sequence (P08659 whole entry, looked up): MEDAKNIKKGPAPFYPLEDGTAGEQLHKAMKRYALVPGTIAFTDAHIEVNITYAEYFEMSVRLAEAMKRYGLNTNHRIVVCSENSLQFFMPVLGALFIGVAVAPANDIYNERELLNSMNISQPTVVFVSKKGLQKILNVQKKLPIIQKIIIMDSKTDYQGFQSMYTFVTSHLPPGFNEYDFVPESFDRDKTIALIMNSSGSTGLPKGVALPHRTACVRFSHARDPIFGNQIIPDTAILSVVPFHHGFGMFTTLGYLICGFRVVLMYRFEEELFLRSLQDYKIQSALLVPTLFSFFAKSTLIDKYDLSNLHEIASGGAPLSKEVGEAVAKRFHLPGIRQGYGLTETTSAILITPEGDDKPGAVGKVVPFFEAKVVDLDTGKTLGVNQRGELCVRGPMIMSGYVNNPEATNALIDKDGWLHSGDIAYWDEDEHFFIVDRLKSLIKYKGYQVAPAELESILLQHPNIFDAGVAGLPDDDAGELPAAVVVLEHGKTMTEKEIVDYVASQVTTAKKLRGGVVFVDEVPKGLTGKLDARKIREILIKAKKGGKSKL
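Purified P. pyralis luciferase (10nM final) with 10uM D-luciferin and 10uM ATP (Km levels) in 50mM Tris acetate pH 7.5, 10mM Mg acetate, 0.01% Tween-20, 0.05% BSA; qHTS 6-point titration, ~60 µM downward; luminescence read.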
ELG1 genotoxic: inducers of genotoxicity in HEK293T ELG1-luciferase cells. AID 504466. HEK293T ELG1-luciferase reporter, luminescence, 16 h. Potency, µM (series often up to 46 µM), inactives show top-dose activity change, positive = activation, most hits filed as activators. 1.3% of 330,000 active; note: % of control where 0% means no effect; nearly all actives have a fitted effect of over 60% in size
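HEK293T cells expressing luciferase-tagged ELG1 were treated with compound or DMSO for 16 hr at 37°C. Luciferase activity was then read after 30 min with ONE-Glo at room temperature; rising signal flags genetic stress.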
NPC1 prom act: NPC1 promoter activation; Huh7 NPC1 promoter luciferase reporter, 24 h; Potency, µM (titrated, usually from 9.22 µM), without a hit: top-dose activation, most hits filed as activators; 2.4% of 320,000 active; AID 485313; note: % of control where 0% means no effect; nearly all actives have a fitted effect of over 60% in size
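Compounds in DMSO were transferred onto Huh7 NPC1-luciferase reporter cells pre-incubated 2 h; after 24 h at 37 °C, Amplite reagent was dispensed and luminescence recorded 10 min later.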
SMN2 splice up: enhancers of SMN2 splice variant expression | HEK293 SMN2-luciferase splicing reporter, luminescence, 30-36 h | Potency, µM (series often up to 46.1 µM), for the others: top-dose activity change, positive = activation, actives largely listed as activators | 2.8% of 210,000 active | AID 1458; note: % of control where 0% means no effect; nearly all actives have a fitted effect of over 55% in size
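qHTS luciferase splicing reporter: luminescence rises when SMN2 exon 7 is included in transfected HEK293 cells. Compound exposure lasted 30-36 h at 37C, with 4.5 mM final sodium butyrate as control, followed by a ONE-Glo read.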
Luc counter: counter-screen: inhibitors of Kinase-Glo firefly luciferase; Kinase-Glo luciferase, ATP luminescence, 8 min; Potency, µM (highest dose often 38.3 µM), for the others: at the highest dose activity change, negative = inhibition, usual class: inhibitors; Q27757; 0.28% of 200,000 active; note: % is set by controls: 0 for no effect and ±100 for the full control effect; nearly all actives have a fitted effect of over 60% in size
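Inhibition of Kinase-Glo luciferase light generation was assessed at 10 uM ATP in pH 7.2 imidazole buffer, with luminescence measured after eight minutes at ambient temperature.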
Starred values were filed as active, the others as inactive; ? = inconclusive; . = no result shown; ! = not confirmed by another sample. Calls come from the whole dose curve; as a rule, active = well fitted curve in the direction sought with a large enough effect; inconclusive = small, poorly fitted or top-dose-only effect, or another doubt; inactive = no such curve, though single readings can be large; an effect the other way counts as inactive or inconclusive. Potency is the fitted concentration of half-maximal effect.

SMILES | Rab9 prom act | FLuc counter | ELG1 genotoxic | NPC1 prom act | SMN2 splice up | Luc counter
CN(c1ccccc1)S(=O)(=O)c1nnc(NC(=O)COc2ccccc2)s1 | -2% | 0.43µM*! | -2% | 3% | . | .
COc1ccc(-c2nc3ccccn3c2/N=C/c2ccc(OC)c(OC)c2)cc1O | 6% | 13µM* | 8% | -5% | 6% | -4%
COc1ccc(NC(=O)CSc2nc3c(c(=O)[nH]2)CCC3)cc1 | . | -6% | . | . | . | .
O=C(Cc1ccc(-c2ccccc2)cc1)OCC(=O)N1CCCC1=O | 17% | 21µM* | 0% | -1% | 1% | 2%
CCC(=O)Nc1cccc(C(=O)/C=C/c2ccccc2)c1 | 6% | 11µM* | ? | -2% | -88% | -14%
C/C(=C\c1ccccc1)C(=O)n1nnc2ccccc21 | 8% | 19µM* | 1% | -1% | -3% | -2%
CCOC(=O)c1ccc(NC(=O)CN2C(=O)CSC2=O)cc1 | 1% | 21µM* | 2% | -13% | -9% | 2%
CCOC(=O)c1c(NC(=O)c2cccs2)sc(CC)c1-c1cccs1 | 3% | 1% | -1% | -3% | -19% | 0%
S=C(c1ccc(-c2ccccc2Cl)o1)N1CCCCC1 | 3.5µM* | 5.4µM* | ? | 2.8µM* | 13µM* | -2%
Cc1cc(C(=O)Nc2cccc([N+](=O)[O-])c2C)cs1 | 13% | -16% | 10% | 8% | . | .
COc1ccccc1C(=O)NC(CCSC)C(=O)NNC(=O)c1ccncc1 (stereo not drawn) | 0% | 2% | -1% | -1% | . | .
COc1cccc(NC(=S)N(C)C2CCN(C)CC2)c1 | -1% | 2% | 0% | -3% | . | .
COc1ccc(/C=C2\SC(=S)N(CCC(=O)Nc3ccccc3C(=O)O)C2=O)cc1 | -1% | 21µM* | -2% | -5% | . | .
CC(Sc1nncn1C)C(=O)Nc1nnc(-c2ccccc2)s1 (stereo not drawn) | ? | 15µM* | 16µM* | ? | 14µM* | 1%
COc1ccc(-c2nn(-c3ccccc3)cc2/C=N/n2cnnc2)cc1OC | -6% | 19µM* | 7% | -3% | ? | 1%
COc1cccc(CN2CCSCC2)c1 | -2% | 5% | 0% | -4% | 0% | 0%
CC1SCC(NC(=O)c2ccccc2Cl)CS1 (stereo not drawn) | 4.5µM* | 17µM* | ? | ? | . | .
Cc1nc(SCC(=O)Nc2nc3ccccc3s2)c(C#N)c(C)c1C | -48% | 2.1µM* | -12% | -26% | -102% | -3%
COC(=O)c1ccc(-c2nc3ccccc3[nH]2)cc1 | 0.5µM* | 1.7µM* | ? | 0.71µM* | 8.9µM* | ?
CCN1/C(=C/C(=O)c2ccco2)Sc2ccccc21 | ? | 24µM* | 0% | 4% | 14% | -7%
Cc1cccc(N2C(=O)C(CC(=O)Nc3ccccc3)N(C3CCCCC3)C2=O)c1 (stereo not drawn) | . | -1% | . | . | 10% | .
O=C(C1CCN(S(=O)(=O)c2cnc[nH]2)CC1)N1CCN(c2ccc([N+](=O)[O-])cc2)CC1 | -1% | 15% | 0% | -1% | . | .
O=[N+]([O-])c1ccccc1COc1ccc(Cl)c2cccnc12 | 0.28µM* | 0.54µM* | 1.6µM* | 0.63µM* | . | .
Cc1ccc2scc(N3CCCC(C)C3)c(=O)c2c1 (stereo not drawn) | . | 0.76µM* | . | . | . | .
Cc1ccc(OC(=O)c2cccc([N+](=O)[O-])c2)c(-n2nc3ccccc3n2)c1 | 2.8µM* | ? | ? | 3.5µM* | 13µM* | 0%
SMILES | Rab9 prom act | FLuc counter | ELG1 genotoxic | NPC1 prom act | SMN2 splice up | Luc counter
O=C1NC(=O)/C(=C\c2ccc(OCc3cnc(Cl)s3)cc2)S1 | -3% | ? | 6% | 17% | 15% | 1%
CC(C)Cc1nnc(NC(=O)C2=COCCO2)s1 | ? | 17µM* | ? | ? | . | .
O=c1ccnc(S/C=C/c2ccccc2)[nH]1 | 16% | 19µM* | 13% | ? | 16% | -24%
O=C(c1cccs1)N(C(=O)c1cccs1)c1ccc(Br)cn1 | 1.6µM* | ? | 2.1µM* | ? | ? | -1%
O=C(COC(=O)C1CCC1)c1c[nH]c2ccccc12 | 2% | 11µM* | 1% | -1% | . | .
O=C(Nc1nc2ccccc2[nH]1)c1cccc(Cl)c1 | 0.71µM* | 2.1µM* | 16µM* | 1µM* | . | .
CC1Cc2ccccc2N1Cc1cc(=O)c(OCC(=O)NCCc2ccccc2)co1 (stereo not drawn) | -3% | 1% | -2% | 1% | . | .
C=CCNC(=S)N/N=C/c1ccc(-c2ccc(OC)cc2)o1 | -4% | 19µM* | -17% | 13% | -14% | -24%
S=C(Nc1ccc2c(c1)OCCO2)Nc1ccc2c(c1)OCO2 | 4µM* | 17µM* | ? | ? | ? | -3%
COc1ccccc1-n1c(SCc2cc(=O)oc3cc(O)ccc23)nc2ccccc2c1=O | -3% | ? | 0% | 2% | 23% | 0%
C/C(=N\NC(=O)c1ccc(NS(=O)(=O)c2cccs2)cc1)c1cccs1 | 2% | -19% | 3% | -6% | -5% | 2%
COc1ccc(C(=O)Nc2ccc(C3CC3(Cl)Cl)cc2)cc1 (stereo not drawn) | ? | 1.5µM* | 14% | 25% | . | 3%
Cc1ccc(C(=O)O/N=C2\CCS(=O)(=O)c3sccc32)cc1 | 4% | 0.48µM* | -2% | 1% | 7% | 1%
O=c1[nH]c(=O)n(Cc2ccco2)c2c1C(C(F)(F)F)(C(F)(F)F)N=C(Cc1ccccc1)N2 | -8% | 4% | -7% | -8% | -28% | -4%
Cc1ccc(-c2cc(C(=O)N/N=C/c3c(C)nn(C)c3C)c3ccccc3n2)c(C)c1 | 7% | ? | 5% | 0% | -2% | 17%
CC1CCN(C(=O)c2ccc3c(c2)OCCO3)CC1 | 25% | ? | ? | 26% | ? | -2%
CCOc1ccc(NC(=O)Nc2cnccn2)cc1 | ? | ? | 7% | 12% | ? | -4%
Cc1ccc(NC(=O)C2COc3ccccc3O2)nc1 (stereo not drawn) | 27% | 13µM* | 10µM* | 24% | -6% | -6%
CCN(CC)c1ccc(N=Cc2cc(Br)ccc2O)cc1 | -6% | 9.5µM* | -7% | -1% | -17% | -3%
COc1ccc(/C=N/Nc2cc(C)nc(N3CCOCC3)n2)cc1OC | 17% | 6.7µM* | 2% | 9% | . | .
CC(C)c1ccc2oc(-c3cc(NC(=O)c4cccnc4)ccc3Cl)nc2c1 | . | 11µM* | . | . | 15% | .
O=C(CCCN1C(=O)/C(=C\c2ccccc2)SC1=S)Nc1cccc(C(=O)O)c1 | 3% | ? | 0% | 2% | . | .
CN(C)Cc1ccccc1-c1ccc2ncnc(NCc3cccs3)c2c1 | . | . | . | . | -22% | -3%
CCN(c1ccccc1)S(=O)(=O)c1ccc(OC)c(NC(=O)COc2ccc(C(C)=O)cc2)c1 | -7% | -1% | -8% | -11% | . | .

Source: PubChem (National Center for Advancing Translational Sciences (NCATS))
